In PubChem BioAssay AID624296 (National Center for Advancing Translational Sciences (NCATS), 2012):
Values joined by “and” are separate entries in the source; they are usually repeats but may differ in a detail not shown here. Equal entries are not always repeated. The campaign covered roughly 350,000 compounds. About 9,900 (2.8%) were called active. Where a call stands in place of a potency, no number is given. Another 15% or so got no clear call; they are omitted. Calls follow the shape of the dose curve; as a rule, active = well fitted activation curve with a large enough effect; inconclusive = small, poorly fitted or top-dose-only effect; inactive = no such curve, though single readings can be large or run the other way. For the sample, actives were picked, then their nearest neighbours and some compounds at random. A structure can be active in one record and inactive in another.

Assay: A quantitative high throughput screen for small molecules that induce DNA re-replication in MCF 10a normal breast cells. Also: nearly all actives have a fitted effect of over 50% in size.
Details: MCF 10A DNA re-replication, Hoechst nuclear intensity, 48 h; series mostly up to 46.1 µM
Potency is read from the fitted curve at half-maximal effect.

SMILES	Potency
CCCCC(=O)N/N=C(\C)CC(=O)Nc1cc(Cl)ccc1OC	inactive
Nn1c(SCC(=O)Nc2ccc3c(c2)CCC3)nnc1C1CC1	inactive
O=C(OCCOc1ccccc1Cl)c1cc(S(=O)(=O)N2CCCCC2)ccc1N1CCOCC1	inactive
O=C(/C=C/c1ccco1)NC(=S)N1CCCCC1	inactive
CC(Oc1ccc(Br)cc1)C(=O)NC1CCCCCC1 (stereo not given)	inactive
Oc1c(Cl)cc(Cl)c(Cl)c1Cc1c(O)c(Cl)cc(Cl)c1Cl	inactive and 920 nM (active)
CNN/C(N=Cc1ccc([N+](=O)[O-])s1)=N\S(=O)(=O)c1cc(C)c(Cl)cc1SCc1ccccc1	inactive
Cc1ccc(NC(=O)CC2S/C(=N/N=C3\CCCc4ccccc43)NC2=O)cc1 (stereo not given)	14.6 µM (active)
Fc1ccc(N2N=C(c3cccs3)CC2c2ccco2)c(F)c1 (stereo not given)	7.31 µM (active)
Cc1ccc(S(=O)(=O)CC(=O)Nc2nnc(C)s2)cc1	inactive
Cc1ccccc1-c1cc(C(=O)NCC2CC2)n(CC2CC(c3cccnc3)=NO2)n1 (stereo not given)	inactive
COc1ccccc1Cn1c(=S)[nH]c2cc(C(=O)N3CCN(C)CC3)ccc2c1=O	inactive
COc1cc(C2C(C(=O)c3ccc(C)o3)=C(O)C(=O)N2Cc2cccnc2)ccc1O (stereo not given)	inactive
CC(NC(=O)COC(=O)c1ccc2ccccc2n1)c1ccccc1 (stereo not given)	inactive
CCN(/N=C/c1ccc(N(C)C)cc1)c1nc2ccccc2[nH]1	5.8 µM (active)
O=C(c1[nH]ncc1-c1ccc(Cl)cc1)C1CO1 (stereo not given)	3.66 µM (active)
O=C(c1ccc(Cl)c(S(=O)(=O)N2CCCCCC2)c1)N1CCN(c2ccc(O)cc2)CC1	inactive
Cc1noc(C)c1S(=O)(=O)N(C)C[C@H]1Oc2ccc(NC(=O)C3CC3)cc2C(=O)N([C@H](C)CO)C[C@@H]1C	inactive
O=C(Nc1cc(S(=O)(=O)N2CCCCC2)ccc1Cl)C1COc2ccccc2O1 (stereo not given)	inactive
CN(C)S(=O)(=O)c1cccc(-c2nn(-c3ccccc3)cc2/C=C2\SC(=S)N(CC(=O)O)C2=O)c1	inactive
O=C1/C(=C/c2ccc3c(c2)OCO3)CCC/C1=C\c1ccc2c(c1)OCO2	14.6 µM (active)
CCc1ccc(CN(C)C(C)C(=O)Nc2ccc(S(=O)(=O)N3CCCC3)cc2)cc1 (stereo not given)	inactive

SMILES	Potency
O=C(CP(=O)(c1ccccc1)c1ccccc1)N1CCOCC1	inactive
COc1ccccc1C1=CC(=O)CCC1	inactive
COc1ccc2[nH]c3c(c2c1)CCN1C(=O)C(CC(=O)NCCCN(C)C)C[C@H](C(=O)N2CCOCC2)[C@@]31CCC1CCCC1 (stereo not given in full)	inactive
COc1cccc(/C=N/Nc2cc(C)nc(-c3ccccc3O)n2)c1O	inactive
COc1ccc(OCc2cn3c(C)cc(C)nc3n2)cc1	inactive
O=C1C(=O)N(c2ccccc2)C(c2ccccc2)C1c1ccccc1 (stereo not given)	inactive
CCC1(C)Cc2c(sc3[nH]c(=S)n(Cc4ccccc4)c(=O)c23)CO1 (stereo not given)	13 µM (active)
Cc1nc(-c2ccc(Cl)cc2)sc1C(=O)NN	16.4 µM (active)
CC(=O)NC1=NN(C(C)=O)C(C)(c2ccc(C)cc2)S1 (stereo not given)	inactive
COc1cc(/C=N/NC(=O)c2cc(-c3ccccc3C)nc3ccccc23)cc(OC)c1O	inactive
C=CC(=O)Nc1ccc(Nc2ccnc(Nc3ccc(N4CCN(C)CC4)cc3)n2)cc1	20.6 µM (active)
Cc1ccc(NC(=S)NC(=O)c2ccc(-c3ccccc3)cc2)cc1	inactive
Cc1cccc(NS(=O)(=O)c2ccc(C)c(C(=O)NCC(c3ccccc3)N(C)C)c2)c1 (stereo not given)	inactive
CCOC(=O)C1CCN(CC(=O)Nc2ccc(OC)c(S(=O)(=O)N3CCCCC3)c2)CC1	inactive
O=C(Nc1ccccc1N1CCCCC1)c1ccc2nccnc2c1	20.6 µM (active)
C=CCSc1nc2ccccc2[nH]1	inactive
COc1ccc(S(=O)(=O)N2CCOC2CNC(=O)C(=O)NCc2ccncc2)cc1OC (stereo not given)	inactive
O=S(=O)(NCCc1ccccn1)c1cc(Cl)cc(Cl)c1O	inactive
C[n+]1cccc(C(=O)O)c1	inactive
C=CCSc1nsc(NC(=O)Nc2cccc(C(C)=O)c2)n1	inactive
COc1cccc(-c2cc(C(=O)N/N=C/c3ccc(OC)c(COC(C)=O)c3)c3ccccc3n2)c1	inactive
CC1CCc2[nH]c3ccc(C(=O)N(C)CC(=O)Nc4cccc(F)c4)cc3c2C1 (stereo not given)	inactive

SMILES	Potency
COc1ccccc1NC(=O)N(O)C1(C#N)CCCCC1	inactive
COC(=O)[C@]1(Cc2ccccc2)N[C@H](CN(C)S(=O)(=O)c2ccc(OC(F)(F)F)cc2)[C@@H]2C(=O)N(C)C(=O)[C@@H]21	inactive
O=S(=O)(Nc1cc(Cl)ccc1N1CCOCC1)c1ccccc1Cl	inactive
COc1ccc2c(c1)C(=O)CC(c1ccccc1)O2 (stereo not given)	inactive
COc1ccc(C(=O)N2CCN(c3ncccn3)CC2)cc1S(=O)(=O)N1CCOCC1	inactive
Cc1csc2nc(COC(=O)c3cccc(N(C)C)c3)cc(=O)n12	inactive
CCOC(=O)c1c(-c2ccccc2)oc2ccc(OCC(=O)NN)cc12	inactive
CC(=O)N1CCc2c(sc(NC(=O)CCS(=O)(=O)c3ccc(C)cc3)c2C(N)=O)C1	3.26 µM (active)
C/C(=N\NC(=O)c1cccnc1)c1ccc(-c2ccccc2)cc1	inactive
OC(c1nc2ccccc2[nH]1)C(O)C(O)C(O)c1nc2ccccc2[nH]1 (stereo not given)	inactive
CCCCN(CCCC)CC(O)Cn1c2ccccc2c(=O)c2ccccc21 (stereo not given)	18.4 µM (active)
O=C(COC(=O)Cn1[nH]c(=O)c2ccccc2c1=O)Nc1ncc(Cl)cc1Cl	inactive
O=C(O)c1ccc(S(=O)(=O)c2ccccc2)s1	inactive
CC1CCCN(CC(O)COc2ccc3c(c2)OCO3)C1 (stereo not given)	inactive
COC(=O)c1c(NC(=O)c2cccs2)sc2c1CCCC2	inactive
CC1CCCCC1NCC(=O)Nc1ccccc1C(=O)Nc1ccccc1 (stereo not given)	inactive
O=C(NCCC1CCCCN1S(=O)(=O)c1cccs1)C(=O)Nc1ccc(F)cc1F (stereo not given)	11.6 µM (active)
Cc1ccc(S(=O)(=O)N2[C@@H](c3cccc4ccccc34)C(C(=O)O)=C[C@H]2C(C)(C)C)cc1	inactive
COc1ccc(S(=O)(=O)N2C[C@H]3CON(C)[C@H]3C[C@H]2c2cccc(Br)c2)cc1	inactive
Cc1ccc(NC(=O)C/C(N)=N/O)cc1Cl	inactive
O=c1cc(N2CCCCC2)c(-c2ccccc2)nn1Cc1cccc(F)c1	20.6 µM (active)
